This note sets out measurements from PubChem BioAssay (EPA / NIEHS).

Active and inactive are the calls of the source. How the source made its calls: active means hit-call score of the fitted dose curve at least 0.9, where 1 is the maximum; inactive means score below 0.9.

Read-out in one test: sulfotransferase 2A1 (SULT2A1), SULT2A1 (gene 6822)
The test can be described thus: LTEA_HepaRG_SULT2A1: Life Technologies and Expression Analysis (LTEA) Assay for sulfotransferase 2A1 (SULT2A1) using HepaRG (AID 2283531). The conditions noted are these: mRNA level, 48 h; actives raise or lower the signal. The essentials: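 Gene-expression endpoint in a human liver cell line: SULT2A1 mRNA change after 48 h chemical treatment, curves fitted in both directions relative to 0.5% DMSO vehicle. Concentrations spanned eight half-log steps from 100 uM.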
Turning to `c1ccc(N=Nc2ccccc2)cc1`, the compound was called inactive.
In the case of `O=Cc1ccco1`, the call was inactive.
Consider `Nc1cc(Cl)cc(C(=O)O)c1Cl`, for which the compound was classed as inactive.
`Nc1ccc(Oc2ccc(N)cc2)cc1`: the outcome was inactive.
`O=C1CCCO1`: the result was inactive.
Same read-out and setting: as for `CC(C)N(Cc1ccccc1)C(=O)C(C)(C)C`, the entry is “inactive”; as for `CCNS(=O)(=O)C(F)(F)C(F)(F)C(F)(F)C(F)(F)C(F)(F)C(F)(F)C(F)(F)C(F)(F)F`, “inactive”.
Same read-out and setting: then `c1ccc2c(c1)-c1cccc3cccc-2c13`, with “inactive”.
Turning to `C1=Cc2cccc3cccc1c23`, the compound was classed as inactive.
With `c1ccc2c(c1)oc1ccccc12`, the call was inactive.
As for `CC(C)(O)c1cnn2c(-c3ccc(F)c(-c4c(F)cccc4C#N)c3)cnc2n1`, the result was inactive.
`CCCCC(CC)COC(=O)c1ccc(C(=O)OCC(CC)CCCC)c(C(=O)OCC(CC)CCCC)c1` (centres undefined): the result was inactive.
For `Nc1ccc([N+](=O)[O-])cc1`, the compound was classed as inactive.
For the compound `Oc1ccc2ccc3cccc4ccc1c2c34`, the call was inactive.
Same read-out and setting: as for `C[N+](C)(C)CC1CO1` (centres undefined), the entry is “inactive”.

Read-out in a further test: Transforming Growth Factor (TGFA), TGFA (gene 7039)
Kind of test: LTEA_HepaRG_TGFA: Life Technologies and Expression Analysis (LTEA) Assay for Transforming Growth Factor (TGFA) using HepaRG (AID 2283532). The conditions noted are these: mRNA level, 48 h; actives raise or lower the signal. The essentials: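 Gene expression of TGFA was quantified by qRT-PCR after human HepaRG cells were treated for 48 h with test chemicals (eight concentrations, highest 100 uM, 0.5% DMSO). Activity in either direction was fitted relative to DMSO.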
Consider `ClCCOCCCl`, for which the compound was classed as inactive.
With `c1ccc(N=Nc2ccccc2)cc1`, the compound was called inactive.
On the same count and under the same terms, then `Clc1ccc(C(c2ccc(Cl)cc2)C(Cl)(Cl)Cl)cc1`, with “inactive”.
On to `[As]#[In]`, for which the compound was classed as inactive.
Still for that read-out and setting: then `O=Cc1ccco1`, with “inactive”; and `Nc1cc(Cl)cc(C(=O)O)c1Cl`, with “inactive”.
On the same count and under the same terms, then `Nc1ccc(Oc2ccc(N)cc2)cc1`, with “inactive”.
The same measure, in the same setting: then `O=C1CCCO1`, with “inactive”; and `CC(C)N(Cc1ccccc1)C(=O)C(C)(C)C`, with “inactive”.
On to `COC(=O)c1ccccc1N`, for which the compound was called inactive.
Regarding `CCNS(=O)(=O)C(F)(F)C(F)(F)C(F)(F)C(F)(F)C(F)(F)C(F)(F)C(F)(F)C(F)(F)F`, the result was inactive.
Consider `Clc1ccc(C(c2ccc(Cl)cc2)C(Cl)Cl)cc1`, for which the call was inactive.
Same read-out and setting: then `c1ccc2c(c1)-c1cccc3cccc-2c13`, with “inactive”.
On the same count and under the same terms, then `C1=Cc2cccc3cccc1c23`, with “inactive”.
Consider `c1ccc2c(c1)oc1ccccc12`, for which the compound was classed as inactive.
Consider `CCC[CH2][Sn]([Cl])([CH2]CCC)[CH2]CCC`, for which the AC50 is 50 µM (active).
For the compound `CC(C)(O)c1cnn2c(-c3ccc(F)c(-c4c(F)cccc4C#N)c3)cnc2n1`, the concentration at half-maximal activity (AC50) is 12.6 µM (active).
On to `c1ccc(NNc2ccccc2)cc1`, for which the compound was called inactive.
Same read-out and setting: as for `CN(C)c1ccc(C(=O)c2ccc(N(C)C)cc2)cc1`, the entry is “inactive”.
`CCCCC(CC)COC(=O)c1ccc(C(=O)OCC(CC)CCCC)c(C(=O)OCC(CC)CCCC)c1` (centres undefined): the call was inactive.
In the case of `CN(C)C(=O)Nc1ccc(Cl)cc1`, the result was inactive.
Take `Cc1ccc(N)cc1`: the call was inactive.
As for `Nc1ccc([N+](=O)[O-])cc1`, the compound was classed as inactive.
Consider `CC(O)CCO` (centres undefined), for which the call was inactive.
As to `Oc1ccc2ccc3cccc4ccc1c2c34`, the compound was classed as inactive.
Take `CCCCCCCCCCCCCN1CC(C)OC(C)C1` (centres undefined): the result was inactive.
On to `C[N+](C)(C)CC1CO1` (centres undefined), for which the result was inactive.
As to `Cc1ccc([N+](=O)[O-])cc1`, the result was inactive.

Read-out in the next test: Transforming Growth Factor (TGFB1), TGFB1 (gene 7040)
The test can be described thus: LTEA_HepaRG_TGFB1: Life Technologies and Expression Analysis (LTEA) Assay for Transforming Growth Factor (TGFB1) Transporter using HepaRG (AID 2283533). The conditions noted are these: mRNA level, 48 h; actives raise or lower the signal. The essentials:
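Eight-point concentration-response (max 100 uM, half-log) in HepaRG under serum-free induction conditions, 48 h. TGFB1 mRNA by qRT-PCR, housekeeping-normalized.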
With `ClCCOCCCl`, the result was inactive.
For the compound `Clc1ccc(C(c2ccc(Cl)cc2)C(Cl)(Cl)Cl)cc1`, the compound was called inactive.
The same measure, in the same setting: then `[As]#[In]`, with “inactive”; and `COC(=O)c1ccccc1N`, with “inactive”.
As for `Clc1ccc(C(c2ccc(Cl)cc2)C(Cl)Cl)cc1`, the result was inactive.
In the case of `CCC[CH2][Sn]([Cl])([CH2]CCC)[CH2]CCC`, the compound was called inactive.
As for `c1ccc(NNc2ccccc2)cc1`, the compound was called inactive.
Same read-out and setting: then `CN(C)c1ccc(C(=O)c2ccc(N(C)C)cc2)cc1`, with “inactive”.
For the compound `CN(C)C(=O)Nc1ccc(Cl)cc1`, the call was inactive.
On the same count and under the same terms, as for `Cc1ccc(N)cc1`, the entry is “inactive”.
In the case of `CC(O)CCO` (centres undefined), the compound was classed as inactive.
In the case of `CCCCCCCCCCCCCN1CC(C)OC(C)C1` (centres undefined), the outcome was inactive.
For `Cc1ccc([N+](=O)[O-])cc1`, the compound was classed as inactive.

Read-out in the next test: TIMP1, TIMP1 (gene 7076)
Kind of test: LTEA_HepaRG_TIMP1: Life Technologies and Expression Analysis (LTEA) Assay for TIMP1 using HepaRG (AID 2283534).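 Further: TaqMan qRT-PCR signal normalized to ACTB GAPDH and POLR2A housekeeping genes.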 The conditions noted are these: mRNA level, 48 h; actives raise or lower the signal. The essentials: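 TIMP1 induction or repression in HepaRG cells after 48 h chemical exposure (eight concentrations, highest 100 uM), assessed by normalized qRT-PCR with bidirectional fitting to DMSO controls.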
As for `ClCCOCCCl`, the result was inactive.
With `c1ccc(N=Nc2ccccc2)cc1`, the call was inactive.
On the same count and under the same terms, then `Clc1ccc(C(c2ccc(Cl)cc2)C(Cl)(Cl)Cl)cc1`, with “inactive”; and `[As]#[In]`, with “inactive”; and `O=Cc1ccco1`, with “inactive”.
In the case of `Nc1cc(Cl)cc(C(=O)O)c1Cl`, the result was inactive.
On the same count and under the same terms, then `Nc1ccc(Oc2ccc(N)cc2)cc1`, with “inactive”; and `O=C1CCCO1`, with “inactive”; and `CC(C)N(Cc1ccccc1)C(=O)C(C)(C)C`, with “inactive”.
`COC(=O)c1ccccc1N`: the result was inactive.
`CCNS(=O)(=O)C(F)(F)C(F)(F)C(F)(F)C(F)(F)C(F)(F)C(F)(F)C(F)(F)C(F)(F)F`: the compound was called inactive.
For `Clc1ccc(C(c2ccc(Cl)cc2)C(Cl)Cl)cc1`, the call was inactive.
As for `c1ccc2c(c1)-c1cccc3cccc-2c13`, the compound was classed as inactive.
Turning to `C1=Cc2cccc3cccc1c23`, the call was inactive.
Consider `c1ccc2c(c1)oc1ccccc12`, for which the result was inactive.
On to `CCC[CH2][Sn]([Cl])([CH2]CCC)[CH2]CCC`, for which the outcome was inactive.
Still for that read-out and setting: as for `CC(C)(O)c1cnn2c(-c3ccc(F)c(-c4c(F)cccc4C#N)c3)cnc2n1`, the entry is “inactive”; as for `c1ccc(NNc2ccccc2)cc1`, “inactive”; as for `CN(C)c1ccc(C(=O)c2ccc(N(C)C)cc2)cc1`, “inactive”.
Consider `CCCCC(CC)COC(=O)c1ccc(C(=O)OCC(CC)CCCC)c(C(=O)OCC(CC)CCCC)c1` (centres undefined), for which the outcome was inactive.
`CN(C)C(=O)Nc1ccc(Cl)cc1`: the call was inactive.
Turning to `Cc1ccc(N)cc1`, the outcome was inactive.
On the same count and under the same terms, then `Nc1ccc([N+](=O)[O-])cc1`, with “inactive”.
As for `CC(O)CCO` (centres undefined), the compound was classed as inactive.
For the compound `Oc1ccc2ccc3cccc4ccc1c2c34`, the result was inactive.
Take `CCCCCCCCCCCCCN1CC(C)OC(C)C1` (centres undefined): the outcome was inactive.
With `C[N+](C)(C)CC1CO1` (centres undefined), the outcome was inactive.
As to `Cc1ccc([N+](=O)[O-])cc1`, the compound was called inactive.

The term AC50 denotes the midpoint of the concentration-response curve, whichever way the signal moves.
